The values below come from PubChem BioAssay (NCATS).

In one assay the test system is TAB165. Briefly: qHTS profiling for inhibitors of Plasmodium falciparum proliferation (AID 504749).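 Note: 0% = DMSO vehicle and full inhibition = artemisinin control.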 The following applies: P. falciparum in erythrocytes, SYBR Green DNA, 72 h; series mostly up to 28.7 µM. In outline: (§1)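 Fluorescence of SYBR Green-bound parasite DNA, read at 485/535 nm, served as the growth measure. Infected erythrocytes were cultured with compound 72 h; artemisinin (0.29 uM) and DMSO wells defined the normalization range.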
(Quantitative high-throughput screening tests each substance at several concentrations.)

Another assay concerns W2. Described as above. To be noted: P. falciparum in erythrocytes, SYBR Green DNA, 72 h; series mostly up to 28.7 µM. In short, it runs like this:
as §1

The next assay has as its system CRL-7250. Briefly: Cytotoxic Profiling of Annotated Libraries Using Quantitative High-Throughput Screening (AID 1296008). For max response: % is set by controls: 0 for no effect and ±100 for the full control effect. Note: potency is the fitted concentration of half-maximal effect. The following applies: Five cell lines viability, CellTiter-Glo ATP luminescence, 48-72 h; max response: active compounds read low. In short, it runs like this:
(§2)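 Compounds were pin-transferred onto cells and incubated 48 or 72 hr at 37 degree Celsius, 95% humidity. CellTiter-Glo was added, plates sat 10 min at room temperature, then ATP-coupled luminescence was imaged as the viability read-out.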
(In general: In ATP-based viability assays light output follows the ATP content of the culture.)

The subject of the next assay is HEK293. Described as above. The following applies: Five cell lines viability, CellTiter-Glo ATP luminescence, 48-72 h; max response: active compounds read low. In short, it runs like this: as §2
The subject of assay [1] is HaCat. The description is as above. To be noted: Five cell lines viability, CellTiter-Glo ATP luminescence, 48-72 h; max response: active compounds read low. In outline:
as §2

A further assay deals with KB-3-1. The assay is described as above. To be noted: Five cell lines viability, CellTiter-Glo ATP luminescence, 48-72 h; max response: active compounds read low. In short, it runs like this:
as §2

For the next assay, the system named is NIH3T3. The assay is described as above. The following applies: Five cell lines viability, CellTiter-Glo ATP luminescence, 48-72 h; max response: active compounds read low. In short, it runs like this:
as §2

Assay [2] relates to HACAT. The experiment in a line: qHTS assay to identify novel small-molecules to repurpose for Merkel cell carcinoma treatment (AID 1296009). The following applies: MCC and control cell lines, CellTiter-Glo viability, 72 h; at 44.8 µM (top of the series) unless noted. In short, it runs like this: (§3)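 Luminescence from CellTiter-Glo, read 10 min after addition at room temperature, reported viability following a 72 hr, 37 degree celsius treatment with NPC or MIPE compounds in titration; values normalized to plate controls.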

The test system of another assay is HEK293T. Described as above. To be noted: MCC and control cell lines, CellTiter-Glo viability, 72 h; at 44.8 µM (top of the series) unless noted. In outline: as §3
A further assay has as its system MCC-13. Described as above. The following applies: MCC and control cell lines, CellTiter-Glo viability, 72 h; series mostly up to 46 µM. In short, it runs like this: as §3

Values joined by “and” are separate entries in the source; they are usually repeats but may differ in a detail not shown here. Identical values can stand only once. Inconclusive results are not listed. Unmarked numbers belong to inactive results. Active and inactive are the calls of the source. Calls come from the whole dose curve; as a rule, active = well fitted inhibition curve with a large enough effect; inconclusive = small, poorly fitted or top-dose-only effect; inactive = flat fitted curve, though single readings scatter.
Note: nearly all actives have a fitted effect of over 60% in size.

As for `O=c1cc[nH]c(=S)[nH]1`, the Potency result in the assay with TAB165, in the assay on W2 and with MCC-13 was “inactive” throughout. Moreover, the max response is 1.22% with CRL-7250, -6.83% in the assay with KB-3-1 and -2.25% in the assay with NIH3T3. For the same compound, the compound was called inactive in the assay on HEK293, in the assay with HaCat [1], in the assay on HACAT [2] and in the assay with HEK293T.
Take `CCCCCCCCCCCCCCCC(=O)NCCO`: the Potency result in the assay with TAB165, in the assay on W2 and in the assay with MCC-13 was “inactive” throughout. Also, the result with CRL-7250, with HEK293 and with HEK293T was inactive. Besides, the max response is -5.78% in the assay with HaCat [1], -1.52% with KB-3-1 and 2.39% in the assay with NIH3T3.
With `CC(O)CN(CCN(CC(C)O)CC(C)O)CC(C)O` (centres undefined), the Potency result in the assay with TAB165, in the assay with W2 and in the assay with MCC-13 was “inactive” each time. Further, the max response in the assay on CRL-7250 was 4.33%; with KB-3-1, -16.3%. For the same compound, the outcome in the assay on HEK293, in the assay on HaCat [1], in the assay with NIH3T3, with HACAT [2] and in the assay on HEK293T was inactive.
On to `COc1ccc2cc1Oc1cc3c(cc1OC)CC[N+](C)(C)[C@H]3Cc1ccc(cc1)Oc1c(OC)c(OC)cc3c1[C@@H](C2)[N+](C)(C)CC3`, for which the result in the assay on CRL-7250, in the assay with HEK293, with NIH3T3 and with HEK293T was inactive. In addition, the max response in the assay on HaCat [1] was 0.882%; in the assay with KB-3-1, 0.968%. The Potency result with MCC-13 was “inactive”.
Regarding `CC1(C)OC(=O)NC1=O`, the Potency result in the assay with TAB165, in the assay with W2 and in the assay with MCC-13 was “inactive” each time. Moreover, the max response in the assay with CRL-7250 is 4.73%; with KB-3-1 it was 1.34%; in the assay on NIH3T3, 3.48%. The compound was classed as inactive with HEK293, in the assay with HaCat [1], with HACAT [2] and in the assay with HEK293T.
Consider `CC(COc1ccccc1)NC(C)C(O)c1ccc(O)cc1` (centres undefined), for which the max response in the assay on CRL-7250 is -14.7%; in the assay with HaCat [1] it was -5.97%; with KB-3-1 it was 15.9%. Moreover, the compound was classed as inactive in the assay on HEK293, in the assay with NIH3T3 and in the assay with HEK293T. The Potency entry in the assay with MCC-13 was “inactive”.
For `c1ccc2c(CC3=NCCN3)cccc2c1`, the max response is -1.39% with CRL-7250; -1.06% with HaCat [1]; -1.96% and -17.3% and -10.3% in the assay on KB-3-1; 1.32% in the assay with NIH3T3. The compound was called inactive in the assay on HEK293 and in the assay with HEK293T. Further, the Potency result in the assay with MCC-13 was “inactive”.
For `C[C@H]1O[C@@H](n2cc(F)c(=O)[nH]c2=O)[C@H](O)[C@@H]1O`, the Potency result in the assay with TAB165, in the assay with W2 and with MCC-13 was “inactive” in each case. Besides, the max response in the assay with CRL-7250 was -5.52%; with KB-3-1, -0.506%; in the assay on NIH3T3, -23.8%. The result with HEK293 and in the assay on HEK293T was inactive. Further, the Potency in the assay with HaCat [1] is 10.6 µM (active).
Regarding `CCCCN(CCCC)CCCOC(=O)c1ccc(N)cc1`, the Potency entry with TAB165 and in the assay with MCC-13 was “inactive” in each case. Further, the outcome with CRL-7250, in the assay with HEK293, in the assay on NIH3T3 and in the assay on HEK293T was inactive. In addition, the max response with HaCat [1] was -1.28%; with KB-3-1, -15.2%.
Regarding `CN1[C@@H]2CC[C@H]1CC(OC(=O)C(O)c1ccccc1)C2` (some centres undefined), the max response in the assay on CRL-7250 was 1.28%; in the assay on HEK293 it was -8.16%; with KB-3-1, 3.38% and -1.31% and -10.9%. For the same compound, the compound was classed as inactive in the assay with HaCat [1], in the assay with NIH3T3 and in the assay on HACAT [2]. Further, the Potency entry in the assay on MCC-13 is “inactive”.
Consider `O=C1O[C@H]([C@@H](O)CO)C(O)=C1O`, for which the Potency entry in the assay with TAB165, in the assay with W2 and in the assay on MCC-13 was “inactive” throughout. Also, the max response with CRL-7250 is 0.399%; in the assay on KB-3-1, -6.89% and 6.42%. For the same compound, the call with HEK293, in the assay with HaCat [1], in the assay on NIH3T3, in the assay with HACAT [2] and in the assay on HEK293T was inactive.
For `CCOC(=O)c1ccc(O)cc1`, the Potency result in the assay on TAB165, with W2 and in the assay on MCC-13 was “inactive” each time. Also, the figures for the max response in the assay on CRL-7250, in the assay on HaCat [1] and in the assay on KB-3-1 were -1.17%, -1.41% and -4.79%, respectively. In addition, the outcome with HEK293, with NIH3T3 and with HEK293T was inactive.
Take `CC1CC(OC(=O)C(O)c2ccccc2)CC(C)(C)N1C` (centres undefined): the max response in the assay on CRL-7250 was -13.8%; with HaCat [1], 1.05%; with KB-3-1, 1.03% and 0.565%. For the same compound, the compound was classed as inactive in the assay with HEK293, in the assay with NIH3T3 and in the assay on HEK293T. In the assay on MCC-13, the Potency result was “inactive”.
With `CC(=O)Nc1ccc(/C=N/NC(N)=S)cc1`, the Potency entry in the assay on TAB165, in the assay on W2 and in the assay with MCC-13 was “inactive” throughout. For the same compound, the outcome in the assay with CRL-7250, with HaCat [1] and in the assay with HACAT [2] was inactive. In addition, the max response in the assay on HEK293 is 0.104%; in the assay with KB-3-1, -10.7% and 2.19%; with NIH3T3, -3.1%.
